# A selection: hits, their analogues and other compounds. The true share with any hit is near 3.3%.
# RE007 growth inh: qHTS Assay for Inhibitors of the HIV-1 protein Vpr; 0.21% of 360,000 active; Potency, µM (top dose mostly 92.2 µM), without a hit: at the highest dose activity change, negative = less growth, most hits filed as inhibitors; S. pombe RE007 Vpr strain, BacTiter-Glo ATP luminescence, 24 h; active means well fitted falling curve with a large enough effect; inconclusive means small, poorly fitted or top-dose-only effect; inactive means no such curve, though single readings can be large or run the other way; further: nearly all actives have a fitted effect of over 50% in size
#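 Fission yeast RE007 carrying one integrated HIV-1 vpr copy, seeded at OD 0.01 in PMG+AL medium with 23 nL pinned compound. Grown 24 h at 30 degrees; viability read by BacTiter-Glo luminescence after 5 min.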
# LmPK inhibitor: qHTS Assay for Inhibitors of Leishmania Mexicana Pyruvate Kinase (LmPK) | Q27686 | 0.37% of 290,000 active | Potency, µM (highest dose often 57.5 µM), for inactives: top-dose activity change, negative = inhibition, most hits filed as inhibitors | purified LmPK, Kinase-Glo ATP luminescence, 1 h
#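 In 50 mM imidazole pH 7.2 with 7 mM MgCl2, LmPK (0.1 nM) turned over PEP (0.5 mM) and ADP (0.1 mM) for 1 h at room temperature. Luciferase read-out of ATP.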
# Giardia FBPA inh: qHTS Assay for Inhibitors of Fructose-1,6-bisphosphate Aldolase from Giardia Lamblia. A8B2U2. AID 2451, 2010. Potency, µM (titrated, usually from 59.6 µM), without a hit: at the top dose activity, negative = inhibition, usual class: inhibitors. 0.71% of 290,000 active. purified Giardia FBPA; further: nearly all actives have a fitted effect of over 55% in size
# Target sequence (A8B2U2 whole entry, looked up): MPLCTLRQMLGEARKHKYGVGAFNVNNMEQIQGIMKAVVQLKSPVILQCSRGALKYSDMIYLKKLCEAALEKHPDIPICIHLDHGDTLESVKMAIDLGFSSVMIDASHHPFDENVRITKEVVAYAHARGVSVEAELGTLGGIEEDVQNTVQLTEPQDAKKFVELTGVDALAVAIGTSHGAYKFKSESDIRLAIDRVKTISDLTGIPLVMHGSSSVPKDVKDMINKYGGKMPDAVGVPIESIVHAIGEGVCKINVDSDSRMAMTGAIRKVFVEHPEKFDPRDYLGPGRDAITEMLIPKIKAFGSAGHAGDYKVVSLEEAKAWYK
#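 Giardia FBPA (40 nM reagent) was preincubated 10 min at RT with compound (up to 57.5 uM final), then substrate plus GAPDH/TPI/NAD/arsenate coupling system with diaphorase/resazurin was added; resorufin fluorescence (525/598 nm) was read after 20 min.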
# TbPYK inhibitor: qHTS of Trypanosoma Brucei Inhibitors | pyruvate kinase (Trypanosoma brucei), Q57TT1 | TbPYK enzyme, Kinase-Glo Plus ATP luminescence, 45 min | Potency, µM (top dose mostly 76.8 µM), for the others: at the highest dose activity, negative = inhibition, usual class: inhibitors | 0.12% of 410,000 active; further: nearly all actives have a fitted effect of over 50% in size
#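 Assay buffer: 50 mM TEA pH 7.2, 100 mM KCl, 10 mM MgCl2, 0.05% BSA, 0.01% Tween-20. Pyruvate kinase from T. brucei plus substrate met compound, then ADP (130 uM final). Luminescence was read post 45 min RT.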
# Sm TGR inh: qHTS Assay for the Inhibitors of Schistosoma Mansoni Peroxiredoxins | AID 485364, 2010 | purified TGR, DTNB reduction, TNB absorbance 405 nm | 3% of 360,000 active | Schistosoma mansoni thioredoxin glutathione reductase (TGR), Q962Y6 | Potency, µM (titrated, usually from 114 µM), for inactives: top-dose activity change, negative = inhibition, actives largely listed as inhibitors; further: nearly all actives have a fitted effect of over 60% in size
#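 TGR 20 nM + NADPH 100 uM (dispensed conc.), cpd preinc 15 min RT; start with NADPH (500 uM addition) then DTNB (15 mM addition). Kinetic TNB absorbance, 405 nm filter. Four-parameter Hill fit across titration.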
# An asterisk follows results filed as active; ? = inconclusive; · = no result given; [ ] = remark or other dose. Unless noted, the call rests on the fitted dose curve; in most records, active means well fitted curve in the direction sought with a large enough effect; inconclusive means small, poorly fitted or top-dose-only effect, or another doubt; inactive means no such curve, though single readings can be large; an effect the other way counts as inactive or inconclusive. On the % scale 0 is the no-effect control and ±100 the full control effect; potency means the concentration at half of the fitted maximal effect.
SMILES,RE007 growth inh,LmPK inhibitor,Giardia FBPA inh,TbPYK inhibitor,Sm TGR inh
Cc1ccc(NC(=S)Nc2cccc(S(=O)(=O)Nc3c(C)n(C)n(-c4ccccc4)c3=O)c2)cc1,-5.9%,3.6%,-8.1%,-3.7%,50.1µM*
CC(=O)C1=C(c2cccc([N+](=O)[O-])c2)N(C(C)=O)n2c(C)nnc2S1,-3.2%,-24.9%,1.1%,-2.1%,22.4µM*
Cc1ccc(NC(=O)c2cc(C)n(-c3ccccc3)c2C)cc1,22.6%,?,?,3.6%,8.4%
COc1ccc(Cn2c(C)nc([N+](=O)[O-])c2SCC(=O)O)cc1[N+](=O)[O-],13.8%,6.4%,9.9%,3.8%,35.5µM*
CC1=C(C(=O)O)N2C(=O)C(NC(=O)CCCC(=O)O)C2SC1 (stereo unspecified),?,3.1%,5.8%,-14.9%,10.9%
Oc1[nH]c2ccccc2c1N=Nc1ccccn1,2.8%,·,·,3.7%,·
CCOc1ccc(NC(=O)CN2CCN(CC(=O)Nc3ccc(C(N)=O)cc3)CC2)cc1,-5.0%,-6.9%,0.5%,2.4%,?
CCOc1ccc(C(=O)CCN2CCCCC2)cc1,35.5µM*,-1.9%,12.3%,-7.3%,0.316µM*
N#C/C(=C\c1cccnc1)C(=O)Nc1cccc2ccccc12,31.6µM*,5.3%,-15.9%,-21.8%,-20.1%
COc1cccc2cc(C(=O)N3C(C)CCCC3C)c(=O)oc12 (stereo unspecified),-6.8%,3.6%,7.1%,-0.8%,-0.1%
N#Cc1c(NC(=O)/C=C/c2ccco2)sc2c1CCCC2,-29.4%,0.8%,-5.9%,0.5%,20µM*
CC(=O)Nc1ccccc1C,0.0%,·,·,-8.2%,-1.8%
Cc1ccc(S(=O)(=O)NC2OC(=O)C(Cl)=C2Cl)cc1 (stereo unspecified),-8.9%,3.1%,-0.5%,-9.8%,2.82µM*
Cc1nc2scc(-c3ccccc3)c2c(=O)n1N=C1C=CC(=O)C=C1,-4.4%,-20.7%,-0.6%,3.98µM*,-5.2%
O=c1[nH]c(=O)n(Cc2ccco2)c(O)c1C=NCc1ccco1,2.6%,19.9%,-14.1%,?,25.1µM*
CCNc1oc(-c2ccccc2F)nc1S(=O)(=O)c1ccccc1,-7.2%,-0.2%,·,-10.4%,39.8µM*
O=c1cc(CCl)[nH]c2nc3ccccc3n12,-2.0%,-11.3%,-6.4%,2.3%,22.4µM*
CC(=O)c1sc(N/N=C2\CC3CC2C(C)C3(C)C)nc1C (stereo unspecified),6.2%,6.5%,?,-19.4%,1.58µM*
CC1CCN(C(=O)c2ccc(S(=O)(=O)Cc3ccccc3F)c([N+](=O)[O-])c2)CC1,3.6%,2.2%,2.6%,2.4%,-25.1%
CCN1CCCC(Sc2nc3c([nH]2)c(=S)n(C)c(=O)n3C)C1 (stereo unspecified),·,-1.2%,?,2.4%,39.8µM*
COc1ccc(NC(C)=[N+](C)CCNS(=O)(=O)c2ccc(Cl)cc2)cc1,-3.9%,9.4%,·,?,35.5µM*
COc1ccc(C(C)=O)cc1COC(=O)CCNS(=O)(=O)c1ccc(C(C)=O)cc1,10.4%,-0.3%,·,-13.0%,10µM*
Cc1ccc(N=C2c3ccccc3C(=O)C2[N+](=O)[O-])cc1C (stereo unspecified),-29.5%,-11.7%,0.0%,-6.9%,-11.7%
CC1(C)CC2CC(C)(CN2Cc2c(O)ccc3ccccc23)C1 (stereo unspecified),-16.4%,2.0%,?,5.7%,6.31µM*
COc1ccc(N(Cc2cc(=O)[nH]c3ccccc23)C(=O)CCl)cc1,5.1%,4.4%,-7.6%,3.0%,7.94µM*
SMILES,RE007 growth inh,LmPK inhibitor,Giardia FBPA inh,TbPYK inhibitor,Sm TGR inh
Cc1ccc([C@@H]2[C@@H]3C(=O)N(c4ccccc4)C(=O)[C@@H]3[C@]3(C)C(=O)N(Cc4ccccn4)CC(=O)N23)o1,2.2%,-1.3%,4.6%,-1.3%,?
CSc1ccc(NC(=O)C2(C)CCN2C(=O)c2ccccc2CCc2ccccc2)cc1 (stereo unspecified),0.4%[18.4 µM],·,·,1.1%,·
NC(=O)c1ccc(NC(=O)C2CC(=O)N(c3ccc4c(c3)OCCO4)C2)cc1 (stereo unspecified),12.0%,·,·,7.6%,-12.9%
CCc1ccc(S(=O)(=O)/N=C2\C=C(Nc3ccc(C(=O)O)cc3)C(=O)c3ccccc32)cc1,-13.2%,-6.8%,0.447µM*,-12.1%,-9.3%
O=C(CCN1CCc2ccccc21)c1ccc2c(c1)OCCO2,?,-20.9%,-16.3%,-8.1%,?
COc1ccc(-n2nc3c(c2NC(=O)c2ccc(Br)o2)CS(=O)(=O)C3)cc1,11.9%,4.4%,3.2%,0.4%,35.5µM*
Cc1c(C(=O)C(=O)N2CCCc3ccccc32)c2ccccc2n1C,-2.5%,-2.6%,-22.5%,-9.8%,-6.4%
Cc1ccc(S(=O)(=O)NNC(=S)NCC2CCCO2)cc1 (stereo unspecified),6.1%,0.9%,?,-0.1%,12.6µM*
CNc1sc(C(=O)c2ccccc2F)c(N)c1-c1nc2ccccc2s1,-16.0%[3.69 µM],-3.5%,-9.1%,·,25.1µM*
C=CC1=C(C(=O)O)N2C(=O)C(NC(=O)Cc3ccccc3)C2SC1 (stereo unspecified),9.1%,7.5%,15.8µM*,5.4%,10µM*
Cc1ccc(/C=N/n2c(-c3cccnc3)n[nH]c2=S)s1,5.3%,-3.9%,11.7%,?,-6.5%
CCOC(=O)C1CCN(C(c2ccc(C)cc2)c2sc3nc(-c4ccco4)nn3c2O)CC1 (stereo unspecified),·,·,·,1.6%,-5.7%
COc1ccc(-n2c(=O)c(C)nc3cnc(Nc4cccc(OC)c4)nc32)cc1,·,·,-6.0%,-4.0%,·
COc1cccc(N(CC(=O)NCCSc2ccccn2)S(=O)(=O)c2ccccc2)c1,6.8%,2.0%,-5.9%,2.8%,-2.1%
Cc1ccc(S(=O)(=O)CC#CCOC(=O)c2ccc([N+](=O)[O-])cc2)cc1,·,3.8%,0.7%,·,0.631µM*
COc1ccc2[nH]c(=O)c(CN(CCO)S(=O)(=O)c3ccc4c(c3)OCCO4)cc2c1,7.3%,6.9%,-2.0%,0.2%,-19.5%
CCN1C(=O)[C@H]2[C@H]3[C@H](O)[C@H](O)C/C(=N/OC[C@@H]4O[C@H](c5ccccc5)C=C[C@@H]4Oc4ccc(OC)cc4)[C@@H]3CC[C@@H]2C1=O,·,·,-6.6%[12.9 µM],·,·
CN(C(=O)/C=C/c1ccc([N+](=O)[O-])s1)c1ccccc1,-26.4%,0.9%,3.7%,-5.2%,11.2µM*
FCCCOc1ccc(/C=N/OCc2c(Cl)cccc2Cl)cc1,-6.8%,-1.2%,0.8%,0.1%,27.0%
COc1ccccc1OCC(=O)Nc1ccccn1,?,12.6µM*,-2.1%,?,0.0%
COc1cccc(/C=C2\SC(=S)N(CCCC(=O)N3CCCCC3CCO)C2=O)c1 (stereo unspecified),-1.3%,-7.8%,·,3.3%,-4.3%
COc1ccc(-n2nc3c(c2NC(=O)c2cc4ccccc4o2)CS(=O)(=O)C3)cc1,10.3%,-5.0%,·,-11.2%,50.1µM*
Cc1ccc2nc(-c3cccc(N)c3)[nH]c2c1,?,15.8µM*,-19.6%,-15.2%,-3.0%
CC(C)Oc1ccc(C(=O)CCN2CCCCC2)cc1,39.8µM*,4.1%,-7.1%,-17.0%,0.398µM*
COc1ccc(CN(C(=O)c2ccco2)C2CCS(=O)(=O)C2)cc1 (stereo unspecified),2.4%,2.2%,2.2%,0.3%,8.6%
CCOc1ccc2oc(C(=O)N(C)CCc3ccc(OC)c(OC)c3)c(C)c2c1,1.4%,·,·,-4.5%,-19.5%
CCC(C(=O)NC1CCCCC1)N(CC1CCCO1)C(=O)CNS(=O)(=O)c1ccc(OC)cc1 (stereo unspecified),24.4%,2.8%,0.4%,-0.7%,-5.4%

# Screens as filed in PubChem BioAssay.
